Results from PubChem BioAssay AID2546 (National Center for Advancing Translational Sciences (NCATS), 2010).
Where “and” joins values, the source holds several entries; their conditions need not be identical. Equal entries are not always repeated. In all, about 310,000 compounds went through this assay and about 11,000 (3.5%) were called active. About 8% were inconclusive and are not listed. The call rests on the fitted dose curve; in most records, active means well fitted inhibition curve with a large enough effect; inconclusive means small, poorly fitted or top-dose-only effect, or effect the other way; inactive means flat fitted curve, though single readings scatter. The list comes from a sample in which actives are over-represented; it also holds similar structures and randomly drawn compounds. Where a call stands in place of a potency, no number is given.

Test: VP16 counterscreen qHTS for inhibitors of ROR gamma transcriptional activity; further: nearly all actives have a fitted effect of over 50% in size
Settings: Drosophila S2 Gal4-VP16 UAS-luciferase, luminescence, 20 h; series mostly up to 53.6 µM
Excerpt: NIH Molecular Libraries Probe Production Network [MLPCN]
NIH Chemical Genomics Center [NCGC]
Assay Provider: Dan Littman, New York University
The retinoic acid-related orphan receptor (ROR) gamma is a transcription factor that has a central role in the differentiation of Th17 cells, a subset of T helper cells that secrete the inflammatory cytokines IL-17, IL-17F, and IL-22. Th17 cells have been implicated in graft versus host disease, autoimmune disease and asthma. ROR gamma is induced in naive T helper cells in the presence of TGF-beta combined with IL-6, IL-21, or IL-23, and thereafter directs the expression of the Th17 lineage cytokines. To identify nonspecific inhibitors, a Drosophila Schneider cell line was stably transfected with two vectors: a gene expressing a fusion of the Gal4 DNA binding domain and VP16 transactivation domain under the control of the metallothionine promoter and a Photinus luciferase reporter regulated by the Gal4 binding site enhancer, UAS. […] Small molecule inhibitors that inhibit components common to the RORgt and VP16 assays, such as the Gal4 DNA binding domain or the UAS luciferase reporter, will be active in both assays and thus scored as nonspecific.
For screening, 600 cells in 4 uL/well were dispensed into white solid 1536-well plates (Grenier) using a solenoid-based dispenser. Following transfer of 23 nL compound or DMSO vehicle by a pin tool, the plates were incubated 1 hr at ambient temperature, and 1 uL/well copper sulfate (700 uM final concentration) was added. The plates were centrifuged 15 s at 1000 RPM and incubated 20 hr at ambient temperature. After addition of 1.5 uL Photinus luciferase detection reagent, the plates were incubated 10 min at ambient temperature and then read by a ViewLux (Perkin Elmer) to detect luminescence.
Potency means the concentration at half of the fitted maximal effect.

Row | Structure (SMILES) | Potency
1 | CCOc1cc2[nH]c(=S)n(Cc3ccc(C(=O)NCCOC)cc3)c(=O)c2cc1OCC | inactive
2 | O=C(CCc1nnc(Cc2ccc3c(c2)OCO3)o1)NCCc1ccccc1Cl | inactive
3 | Clc1ccccc1-c1cc(NCCN2CCOCC2)ncn1 | inactive
4 | COc1ccc(CNC(=O)c2cc(=O)c3c(C)cc(C)cc3o2)cc1 | inactive
5 | CCc1c(C)nc(SCC(=O)NC2CCCC2)[nH]c1=O | inactive
6 | Cc1c(Cl)cccc1NC(=O)NCCCN1CCCC1=O | inactive
7 | COc1cccc(NC(C)=[N+](C)CCNS(=O)(=O)c2ccc(Cl)cc2)c1 | inactive
8 | O=C(Cc1cccc2ccccc12)NCCC1=CCCCC1 | inactive
9 | CC(=O)N(C)c1ccc(NC(=O)Nc2cccc3ccccc23)cc1 | inactive
10 | COC(=O)Cc1ccc(NC(=S)NCc2ccccc2)cc1 | 31.6 µM (active)
11 | N#C[C@]1(S(=O)(=O)c2ccccc2)C[C@@H]2ON=C(c3cccc(Br)c3)[C@@H]2C1 | 11.2 µM (active)
12 | Cc1nn(C(C)(C)C)c(OC(=O)CC(C)C)c1S(=O)(=O)c1ccccc1 | inactive
13 | O=C(c1cc(-c2ccc(Cl)cc2)on1)N1CCN(c2ccccc2)CC1 | inactive
14 | Oc1ccc(-c2cccc(-c3ccc(O)cc3)c2)cc1 | inactive
15 | O=C(Nc1ccccc1C(=O)NCC1CCCO1)c1ccccc1F (stereo unspecified) | inactive
16 | Cc1ccc(-n2nc3c(=O)n(C(C)C(=O)NCc4ccc5c(c4)OCO5)nc(C)c3c2C)cc1 (stereo unspecified) | inactive
17 | CC(c1ccccn1)N(C)C(=O)c1ccc2nc(Cc3cccc(Cl)c3)oc2c1 (stereo unspecified) | inactive
18 | COc1ccccc1N(C)C(=O)c1cc(S(=O)(=O)N2CCc3ccccc32)cn1C | inactive
19 | Cc1nn(C(C)C(=O)NCCC2=CCCCC2)c(=O)c2nn(-c3ccccc3)c(C)c12 (stereo unspecified) | inactive
20 | Cc1ccccc1NC(=O)CSc1ccc2nnc(-c3ccccn3)n2n1 | inactive
21 | COC(=O)c1ccc(C(=O)NC2CC(C)(C)Cc3c2cnn3-c2ccc(F)cc2)nc1 (stereo unspecified) | inactive
22 | CCc1ccccc1NC1c2ccccc2C(=O)N1c1cccnc1 (stereo unspecified) | inactive

Row | Structure (SMILES) | Potency
23 | O=C(COc1ccccc1Cl)N1CCCCCCC1 | inactive
24 | COc1ccc(CCNC(=O)NS(=O)(=O)c2ccc(C)cc2)cc1OC | inactive
25 | COc1cccc(CNC(=O)Cn2c(=O)oc3cc(S(=O)(=O)N4CCCCC4)ccc32)c1 | inactive
26 | COC(=O)c1ccc(CSc2ccc3nnc(-c4ccccc4)n3n2)o1 | 20 µM (active)
27 | CC1CC(=O)Nc2ccccc2N1S(=O)(=O)c1cccs1 (stereo unspecified) | inactive
28 | CC(=O)NCC(=O)N1CCCC(C(=O)c2ccc3c4c(cccc24)CC3)C1 (stereo unspecified) | inactive
29 | Cc1nn(Cc2ccccc2)c(Cl)c1C(=O)OC1CCOC1=O (stereo unspecified) | inactive
30 | COc1ccccc1-c1nc(N2CCN(C)CC2)c2ccccc2n1 | inactive
31 | NS(=O)(=O)c1ccc(N=Nc2c(O)[nH]c3ccc(Br)cc23)cc1 | inactive
32 | COc1ccc(C(=O)N/N=C(\C)CC(=O)Nc2ccc(Cl)cn2)cc1 | inactive
33 | Cc1cc(C)nc(N/N=C/c2ccc([N+](=O)[O-])o2)n1 | inactive
34 | C[C@H](NC(=O)[C@@H]1Cc2ccccc2CN1C(=O)OC(C)(C)C)C(=O)NC1CCCC1 | inactive
35 | CCOc1ccccc1/C=N/Nc1nc2ccccc2o1 | 7.08 µM (active)
36 | COc1cc(C(=O)NC(=S)NCc2ccco2)cc(OC)c1OC | 6.31 µM (active)
37 | COCCNC(=S)N(CCc1c(C)[nH]c2ccc(C)cc12)Cc1cccnc1 | inactive
38 | C/C(=N\NC(=S)NCc1ccccc1)c1ccc(Cl)cc1 | 0.794 µM (active)
39 | Cc1ccc(C(=O)CNc2ccc(F)cc2)cc1 | inactive
40 | C=CCn1cc(Cl)cc(C(=O)Nc2ccccc2)c1=O | inactive
41 | O=C(CCN1c2ccccc2Sc2ccccc21)Nc1ccccc1 | inactive
42 | COc1ccc(-n2cc(-c3ccccc3)c3c(=S)nc[nH]c32)cc1 | 1.12 µM (active)
43 | N#CCSc1nc(-c2ccccc2)nc2ccc(F)cc12 | inactive
44 | Cn1c(CC(=O)Nc2ccc(F)cc2)nnc1SCC(=O)NC1CCCCC1 | inactive

Row | Structure (SMILES) | Potency
45 | Cc1cccc(C)c1NC(=O)N1CC(C)OC(C)C1 (stereo unspecified) | inactive
46 | C=C(C)COc1ccc(-c2n[nH]c(C)c2-c2ccccc2)c(O)c1 | 3.16 µM (active)
47 | Cc1cc(C)nc(N/N=C/c2ccncc2)n1 | inactive
48 | C=Cn1cc[n+](CC(=O)c2ccc(OC)c(OC)c2)c1 | inactive
49 | COc1ccccc1NC(=O)c1ccc(N2CC3CC(C2)c2cccc(=O)n2C3)c(NC(=O)c2cccnc2)c1 (stereo unspecified) | inactive
50 | Cn1nccc1C(=O)NC1CCCc2c1cnn2-c1ccc(F)cc1F (stereo unspecified) | 0.891 µM (active)
51 | O=C(Nc1nnc(-c2ccc(Cl)cc2)o1)c1ccccc1Br | 4.47 µM (active)
52 | CCN1CCc2c(C#N)c(NCc3ccccc3)nc(NCCO)c2C1 | inactive
53 | O=c1[nH]c(=S)[nH]c2[nH]c(=S)[nH]c12 | inactive
54 | CCCn1c(C2CCCN2c2nc(-c3ccc(C)cc3)cs2)nc2cc(Cl)c(N3CCCCC3)cc21 (stereo unspecified) | inactive
55 | COc1ccc(NC(=O)c2nc(-n3nc(C)cc3C)ccc2Cl)cc1Cl | inactive
56 | COc1ccccc1CNC(=O)C1CCN(S(=O)(=O)c2ccc3c(c2)CC(C)N3C(=O)C2CC2)CC1 (stereo unspecified) | inactive
57 | CCOc1ccccc1NC(=S)N1CCN(c2cccc(C)c2C)CC1 | 4.47 µM (active)
58 | COc1ccc(OC)c(Nc2nc(-c3ccc(O)c(O)c3)cs2)c1 | 8.91 µM (active)
59 | COc1cccc(N(CC(=O)NC2CCCCCC2)S(=O)(=O)c2ccccc2)c1 | inactive
60 | CC(C)CNC(=O)C(=O)NCc1ccccc1 | inactive
61 | CCc1ccc(S(=O)(=O)Nc2cc3c(cc2N2CCCCC2)n(C)c(=O)c(=O)n3C)cc1 | inactive
62 | Cc1cc(N/N=C/c2ccccc2F)c2ccccc2n1 | inactive
63 | COc1ccc(NC(=O)c2cn(-c3ccccc3)nc2SC)cc1 | inactive
64 | Cc1noc(C)c1-c1ccc2ncnc(NCc3ccc4[nH]ccc4c3)c2c1 | inactive
65 | O=C(CN(c1cc(C(F)(F)F)ccc1Cl)S(=O)(=O)c1ccccc1)NCc1cccnc1 | inactive
66 | CC(C)n1c(-c2ccncc2)n[nH]c1=S | inactive

Row | Structure (SMILES) | Potency
67 | CC(C)n1c(=S)[nH]c2cc(C(F)(F)F)ccc21 | 10 µM (active)
68 | CSCCC(NC(=O)c1cc([N+](=O)[O-])cc([N+](=O)[O-])c1)c1nc2ccccc2[nH]1 (stereo unspecified) | 25.1 µM (active)
69 | CCOC(=O)C1=C(C)Nc2nc3ccccc3n2C1c1cccs1 (stereo unspecified) | 5.01 µM (active)
70 | COc1ccc(NC(=O)CN(C)C(=O)CNC(=O)C2CCCCC2)cc1 | inactive
71 | Cc1ccc(O)c(NC(=O)c2cc(-c3ccco3)on2)c1 | inactive
72 | COc1ccc(C(=O)COC(=O)Cn2cnc3c2c(=O)n(C)c(=O)n3C)c(OC)c1 | inactive
73 | COc1ccc(OCC(O)CNCCNc2nccc(C(F)(F)F)n2)cc1 (stereo unspecified) | inactive
74 | Cn1cnc2c1c(=O)n(Cc1ccccc1C#N)c(=O)n2C | inactive
75 | CC1CCC(NC(=O)CN(C)S(=O)(=O)c2ccc3c(c2)c(=O)n(C)c(=O)n3C)CC1 (stereo unspecified) | inactive
76 | CCN(CC)c1ccc(/C=N/NC(=O)CNC(=O)c2cccnc2)cc1 | inactive
77 | CCn1c(=O)cc(OCC(=O)NCCCN2CCN(c3cccc(Cl)c3)CC2)c2ccccc21 | inactive
78 | CCOc1ccccc1/C=N/NC(=O)CNC(=O)COc1ccccc1 | inactive
79 | Cn1cncc1COC(=O)c1ccc(Cl)cc1 | inactive
80 | COc1ccc(NC(=O)NNC(=O)COc2cc(C)c(Cl)c(C)c2)c(OC)c1 | inactive
81 | CCOc1ccccc1N1CN(Cc2ccccc2)CNC1=S | 11.2 µM (active)
82 | O=C(O)CSCC(=O)Nc1cccc(C(F)(F)F)c1 | inactive
83 | O=C(COc1nsnc1N1CCOCC1)Nc1ccccc1Cl | inactive
84 | CCOc1ccc2[nH]c(=O)c(CN(CCCO)S(=O)(=O)c3ccc(F)cc3)cc2c1 | inactive
85 | C=CCN1CCN(C(=O)CCCc2ccccc2)CC1 | 7.94 µM (active)
86 | COc1ccc(C(=O)NC2CC2)cc1OC1CCN(Cc2ccc(SC)cc2)CC1 | inactive
87 | CC(=O)Nc1cccc(/C(C)=N/NC(=O)c2c(-c3ccccc3Cl)noc2C)c1 | 20 µM (active)
88 | Oc1c(Cl)cc(Cl)c(Cl)c1Cc1c(O)c(Cl)cc(Cl)c1Cl | 3.16 µM (active) and 7.08 µM (active) and 3.98 µM (active)

Row | Structure (SMILES) | Potency
89 | COc1ccc(CNC(=O)/C(C#N)=C/c2cccc(OC)c2OC)cc1 | inactive
90 | Cc1cnc(C(=O)Oc2cccc(Cl)c2Cl)cn1 | inactive
91 | Cc1cc(CN(C)C(=O)c2cc(COc3ccc(C)c(C)c3)on2)n[nH]1 | inactive
92 | Cc1cccc(CS(=O)(=O)c2ncc(Cl)c(C(=O)Nc3ccc(F)cc3)n2)c1 | 3.16 µM (active)
93 | COc1cccc(C(=O)Nc2ccc(N3CCN(C(=O)c4ccco4)CC3)cc2)c1 | inactive
94 | Cc1sc2ncn(CC(=O)NCCCC(=O)N(C)Cc3ccccc3)c(=O)c2c1C | inactive
95 | CCc1cccc(NC(=S)N(CCN(C)C)C2CCN(C(C)C)CC2)c1 | inactive
96 | COc1cccc(C(=O)NCCSc2ccc(Br)cc2)c1 | inactive
97 | CN(C)c1ccc(-c2nc(NCCN3CCOCC3)c3ccccc3n2)cc1 | inactive
98 | Cc1cc2ccccc2n1CCC(=O)O | inactive
99 | Cc1ccc(C2=Nc3c(ccc4ccccc34)C(c3ccncc3)=NN2)cc1 | inactive
100 | CC(C)C[C@H](NC(=O)C1CC(=O)N(c2ccc3c(c2)OCCO3)C1)C(=O)NC1CCCC1 (stereo partly specified) | inactive
101 | CCOc1cc(C(=S)N2CCOCC2)ccc1OS(=O)(=O)c1ccc(Br)cc1 | inactive
102 | CC1(C)C(c2cccs2)=[N+]([O-])C2(CCCCC2=O)N1O (stereo unspecified) | inactive
103 | Cc1ccc(NC(=O)c2cc3ccccc3o2)cc1 | inactive
104 | O=C(Oc1ccc(-c2nc(-c3ccccn3)no2)cc1)c1ccccc1 | 6.31 µM (active)
105 | CCn1c(CC(=O)Nc2ccccc2C)nnc1SCC(=O)NC1=NCCS1 | inactive
106 | O=C(Oc1cccc(C(=S)N2CCOCC2)c1)c1cccc(Cl)c1 | inactive
